MITF primary – MITF inhibitors, primary screen, biochemical, AlphaScreen, human; Microphthalmia-associated transcription factor (Homo sapiens), O75030; AlphaScreen MITF homodimerization, bead proximity signal; inhibition, % at 2.6 µM; hit rate 0.91% among 650,000; in the data active = inhibition above about 50%
Target sequence (O75030 whole entry, looked up): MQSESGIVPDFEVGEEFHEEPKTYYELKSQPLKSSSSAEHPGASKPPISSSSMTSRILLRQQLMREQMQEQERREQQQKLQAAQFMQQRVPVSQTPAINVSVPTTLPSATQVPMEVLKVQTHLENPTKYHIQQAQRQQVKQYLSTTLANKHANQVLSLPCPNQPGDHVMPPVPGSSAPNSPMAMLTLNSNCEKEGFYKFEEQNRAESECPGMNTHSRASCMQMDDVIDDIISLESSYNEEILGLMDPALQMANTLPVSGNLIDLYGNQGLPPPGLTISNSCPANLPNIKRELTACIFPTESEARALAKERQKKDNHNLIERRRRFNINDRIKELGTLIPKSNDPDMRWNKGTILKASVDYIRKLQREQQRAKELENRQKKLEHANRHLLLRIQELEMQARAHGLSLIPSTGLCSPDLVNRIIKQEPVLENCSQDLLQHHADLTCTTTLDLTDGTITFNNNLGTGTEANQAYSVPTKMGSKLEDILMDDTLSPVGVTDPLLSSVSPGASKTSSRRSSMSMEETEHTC
TEAD-YAP block – TEAD-YAP interaction inhibition, primary screen, TEAD-YAP interaction inhibitor project, luminescence, HEK-TIYL cells; TEAD-Gal4/YAP UAS-luciferase luminescence; inhibition, % at 9.12 µM; hit rate 1.4% among 640,000; in the data active = inhibition above about 32%
FBW7 act – FBW7 E3 ligase activators, primary screen, biochemical, AlphaScreen, human; AID 1259310, 2017; AlphaScreen FBW7–phospho-cyclin E peptide binding, activator screen; F-box/WD repeat-containing protein 7 (Homo sapiens), Q969H0; normalized activity (activation), % at 26.1 µM; hit rate 0.13% among 650,000; in the data active = normalized activity above about 1.9%;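 also: purified mutant Fbw7 with reduced substrate affinity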
GPR151 activ – activators of human GPR151, primary screen, cell-based, PathHunter beta-arrestin, luminescence; G-protein coupled receptor 151 (Homo sapiens), Q8TDV0; hit rate 1% among 650,000; PathHunter beta-arrestin GPR151 cells; AID 1508602, 2020; activation, % at 11.2 µM; in the data active = activation above about 4.9%
MITF inh conf – MITF inhibitors, retest of hits, confirmation, biochemical, AlphaScreen, triplicate; AlphaScreen MITF homodimerization, biotin/His-MITF beads; hit rate 16% among 4,700; inhibition, % at 2.6 µM; shares compounds with MITF primary;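 active = inhibition above a cutoff derived from the DMSO control wells, cut at about 28% in these data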;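 also: inhibitors lower the bead chemiluminescence by keeping MITF from dimerizing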
AS interf DR – AlphaScreen optical interference compounds, dose response, counter-screen, biochemical, HTS; shares compounds with MITF primary; IC50, µM; hit rate 6% among 480; AlphaScreen optical interference counterscreen, cell-free; AID 1259373, 2018; call rule not given here
AlphaScreen intf2 – AlphaScreen optical interference compounds, counter-screen for MITF inhibitor project, biochemical, triplicate; shares compounds with MITF primary; LysRS AlphaScreen counterscreen, signal interference; inhibition, % at 2.6 µM; hit rate 7.6% among 4,700; AID 1259376, 2018;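 active = inhibition above a cutoff derived from the DMSO control wells, cut at about 30% in these data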
Of the large screens only hits and unclear results are named; the others gave an inactive call (follow-up assays come after a bar, where shown). The list is not random: actives were taken first. Their share in the collection is about 3.5%.

CCN1CCN(C(=O)Cn2ncc3c2-c2cc(C)ccc2OC3)CC1	none
CC(=O)c1c(C)[nH]c(C(=O)OCC(=O)Nc2ccc(C)cc2[N+](=O)[O-])c1C	none
Cc1nc2scc(C)n2c1C(=O)N(C)c1ccccc1	none
Cc1cc(C)n(CCC(=O)N2CCc3c(nc(N4CCC(C)CC4)[nH]c3=O)C2)n1	none
Fc1ccccc1CN1CCN(Cc2ccccc2C(F)(F)F)CC1	MITF primary 64.9 | MITF inh conf inactive | AlphaScreen intf2 inactive
O=C(NCc1ccco1)Nc1c[nH]c2cccnc2c1=O	MITF primary 59 | MITF inh conf 81 | AlphaScreen intf2 87
COc1ccc(-c2nnc3n2N=C(c2cccc(OC)c2)CS3)cc1	none
Cc1[nH]c(=O)[nH]c1C(=O)CCCCC(=O)O	MITF primary 121 | MITF inh conf 113 | AlphaScreen intf2 95
CCOc1ccc(C2Nn3c(C)nnc3SC2C(=O)N2CCCCC2)cc1 (configuration not stated)	none
CCOc1ccccc1NC(=O)C1CCCN(c2c(CC)c(C)nc3ncnn23)C1 (configuration not stated)	none
O=C(NCC(=O)N1CCC(Cn2cnc3ccccc32)CC1)c1ccccc1	MITF primary 56 | MITF inh conf inactive | AlphaScreen intf2 inactive
O=C(Nc1cccnc1)c1ccc(Cl)c(Cl)c1	none
O=C(COc1ccc(Br)cc1)Nc1ccc2oc(=O)ccc2c1	none
COc1ccc(-c2noc(-c3nnn(-c4ccccc4C)c3N)n2)cc1	none
C=CCOc1ccc(/C=C2/C(=O)ON=C2C)cc1Br	none
Ic1ccc(OCCN2CCNCC2)cc1	MITF primary 62.6 | MITF inh conf inactive | AlphaScreen intf2 inactive
COc1ccc(-c2cc(C(=O)NCc3cccnc3)no2)cc1	none
C=C(C)CN(CC)C(=O)C1CCN(Cc2cc(OC)c(OC)c(OC)c2)CC1	MITF primary 56.3 | MITF inh conf inactive | AlphaScreen intf2 inactive
CCOc1ccc(NC(=O)CN2CCC(c3nc4ccc(Cl)cc4[nH]3)CC2)cc1	none
CCN(CC)c1ccc(/C=N/NC(=O)c2cc(Cl)ccc2O)c(O)c1	none
CCc1ccc(CN2CCN(CCc3ccccc3)C(CCO)C2)o1 (configuration not stated)	none
CCNc1nc(NCC)nc(N2N=C(C)CC2=O)n1	MITF primary 71 | MITF inh conf 41 | AlphaScreen intf2 66
COc1cc(CN2CCCCCC2)cc(OC)c1O	none
CCC(C)c1ccccc1OCCCCN1CCNCC1 (configuration not stated)	MITF primary 70 | MITF inh conf inactive | AlphaScreen intf2 inactive
CCOC(=O)c1ccoc1CN1CCN(C/C=C/c2ccccc2)CC1	MITF primary 79 | MITF inh conf inactive | AlphaScreen intf2 inactive
COC(=O)CCNCC(c1ccco1)N1CCCCC1 (configuration not stated)	MITF primary 53.6 | MITF inh conf inactive | AlphaScreen intf2 inactive
CC1=C(C(=O)OC2CCC(C)CC2)C(c2ccccc2Cl)NC(=O)N1 (configuration not stated)	MITF primary 80.7 | MITF inh conf inactive | AlphaScreen intf2 inactive
CC1(C2CC2)NC(=O)N(CC(=O)Nc2ccc(S(=O)(=O)N3CCCCC3)cc2)C1=O (configuration not stated)	MITF primary 61.9 | MITF inh conf inactive | AlphaScreen intf2 inactive
CCn1c(SCC(=O)O)nnc1-c1ccc2c(c1)OCO2	none
CC(C)NC(=O)C1CCN(Cc2ccc(C(F)(F)F)cc2)CC1	MITF primary 52 | MITF inh conf inactive | AlphaScreen intf2 inactive
COc1cccc(Nc2ncnc3c2cnn3-c2ccc(Cl)cc2)c1	none
CCN1CCN(CCCOc2cccc(C(F)(F)F)c2)CC1	MITF primary 56.4 | MITF inh conf inactive | AlphaScreen intf2 inactive
FC(F)(F)c1ccccc1CN1CCN(Cc2cccc(Cl)c2)CC1	MITF primary 68.6 | MITF inh conf inactive | AlphaScreen intf2 inactive
COc1ccccc1C1CN(CC(=O)NCC(C)O)Cc2ccccc2O1 (configuration not stated)	none
COc1ccccc1CN1CCN(S(=O)(=O)c2ccccc2[N+](=O)[O-])CC1	none
CN1CCCN(Cc2ccc([N+](=O)[O-])s2)CC1	MITF primary 51.9 | MITF inh conf inactive | AlphaScreen intf2 inactive
O=[N+]([O-])c1cc(C2C=C(c3ccc(Cl)cc3)Nc3nnnn32)ccc1Cl (configuration not stated)	MITF primary 65 | MITF inh conf inactive | AlphaScreen intf2 inactive
COc1cc(N)c2nccc(C)c2c1OC	MITF primary 97.4 | MITF inh conf 118.6 | AlphaScreen intf2 59.3
COc1ccc(C=O)cc1OC(=O)c1ccccc1	none
C[C@H]1NC(=O)[C@H]2CN(C(=O)NC3CCCCC3)CCN2C1=O	MITF primary 75 | MITF inh conf 74 | AS interf DR inactive | AlphaScreen intf2 inactive
Cc1ccc(C)c(NC(=O)Cn2nnc(-c3c[nH]c4ccccc34)n2)c1	none
COc1ccc(C2CC(C(F)(F)F)n3nc(C(=O)Nc4cccc(C(F)(F)F)c4)cc3N2)cc1 (configuration not stated)	none
Cc1cc(C)c(C#N)c(SCC(=O)Nc2ccccc2C(=O)O)n1	none
COc1ccc2c(c1)C(C)=CC(C)(C)N2C(N)=S	MITF primary 72 | MITF inh conf 65 | AlphaScreen intf2 54
COc1ccc(C(=O)N2CCN(Cc3cccnc3)CC2)cc1OC	MITF primary 77.9 | MITF inh conf inactive | AlphaScreen intf2 inactive
Cc1ccccc1C(=O)NNc1cc(N2CCOCC2)nc(N2CCOCC2)n1	none
CS(=O)(=O)NCCSc1nnnn1-c1ccccc1	MITF primary 54.9 | MITF inh conf inactive | AlphaScreen intf2 inactive
CCc1nc(NCC(C)C)c2nnn(Cc3ccccc3)c2n1	MITF primary 61 | MITF inh conf inactive | AlphaScreen intf2 inactive
CN(CCc1ccccn1)Cc1ccc(Cl)cc1	MITF primary 83 | MITF inh conf inactive | AlphaScreen intf2 inactive
N#CC(C#N)=C(N)/C(C#N)=C/c1ccc([N+](=O)[O-])o1	MITF primary 84 | MITF inh conf 67 | AS interf DR inactive | AlphaScreen intf2 inactive
CN1CCN(CCCCN2C(=O)c3ccccc3C2=O)CC1	MITF primary 86.6 | MITF inh conf inactive | AlphaScreen intf2 inactive
C=CCc1ccc(OCCN(C)C)c(OC)c1	MITF primary 82 | MITF inh conf inactive | AlphaScreen intf2 inactive
O=C(c1cccs1)C1C(c2ccc3c(c2)OCO3)NC(=S)NC1(O)C(F)(F)F (configuration not stated)	none
CC(C)(C)C(=O)N/C(=C\c1ccc(Br)cc1)C(=O)N1CCOCC1	none
COc1cccc(-n2c(N)c(C(=O)Nc3ccc(C)cc3)sc2=S)c1	none
CC1(C2CC2)NC(=O)N(CC(=O)Nc2ccccc2F)C1=O (configuration not stated)	MITF primary 67.2 | MITF inh conf inactive | AlphaScreen intf2 inactive
